# Experimental data as given in PubChem BioAssay AID1347071 (National Center for Advancing Translational Sciences (NCATS), 2019).
# About 260 (0.063%) of roughly 410,000 compounds were called active. Roughly 2% stayed inconclusive and do not appear here. The list comes from a sample in which actives are over-represented; it also holds similar structures and randomly drawn compounds. A number with no mark means an inactive call. Calls come from the whole dose curve; as a rule, active = well fitted activation curve with a large enough effect; inconclusive = small, poorly fitted or top-dose-only effect; inactive = no such curve, though single readings can be large or run the other way.
# Experiment: qHTS for compounds that reverse cellular toxicity of Amyloid beta (A-beta) peptide in yeast: Primary Screen; note: nearly all actives have a fitted effect of over 55% in size
# Settings: yeast expressing A-beta42, growth rescue, OD600, 48 h; series mostly up to 46.1 µM; growth rescue: at the top concentration
# Description: The A-beta peptide is produced by the processing of the amyloid precursor protein (APP) by two proteases, beta and gamma secretases. […] A-beta42 is regarded as the most amyloidogenic form due to its hydrophobicity; however, precisely how A-beta42 induces neurotoxicity is unclear. To understand further this biology and its potential therapeutic implications for human neurodegenerative disease, a quantitative high-throughput screen for compounds that reverse the cellular toxicity of the A-beta peptide was developed. A yeast based screen was used because it recapitulates the salient feature of protein mis-folding disorder accurately. This cell-based phenotypic screen provides a significant, unbiased advantage by letting the compounds and models inform us which proteins or pathways are most relevant. The ideal chemical candidates would therefore have activity in both our primary yeast and secondary neuronal toxicity assays, as well as in mouse models. They will be valuable tools for dissecting diverse protein homeostasis pathologies and could potentially become the focus for future pre-clinical development. For this luminescence assay, inhibition of A-beta rescues the toxic effect in the yeast cell, resulting in increase of signals and the desired phenotype of "Activator". This screen is run against the Molecular Libraries Small Molecule Repository (MLSMR) and the NCGC Sytravon Library Collection.
# NIH Chemical Genomics Center [NCGC]
# NIH Molecular Libraries Probe Centers Network [MLPCN]
# Assay Submitter (PI): Susan Lindquist, Whitehead Institute, Massachusetts Institute of Technology
# [1] Vassar R,et al (1999). Beta-secretase cleavage of Alzheimer's amyloid precursor protein by the transmembrane aspartic protease BACE. Science. 286: 735-741.
# [2] Yan R, et al (1999). Membrane-anchored aspartyl protease with Alzheimer's disease beta-secretase activity. Nature. 402: 533-536.
# Two and a half microliter / well of yeast growth medium were dispensed in a 1536 assay plate. Compounds were pinned using the Kalypsys robotic system followed by addition of 2.5 uL / well yeast solution. The assay plates were incubated at 30 C. After 48 hr, the absorbance signal at 600 nm was obtained using the PerkinElmer ViewLux plate reader to assess yeast growth. The data was normalized to the positive control of an equimolar mixture of ferric chloride (FeCl3) and clioquinol and to the negative control DMSO.
Compound,growth rescue [%],Potency
CCOC(=O)c1cccc(NC(=O)C(Cc2ccccc2)NS(=O)(=O)c2cccc3nsnc23)c1 (stereo not given),2.38,–
COc1ccc(C2=NC(c3ccncc3)=Nc3ccc(Br)cc3N2)cc1,-13.2,–
Cc1ccc(Oc2c(C(F)(F)F)oc3c(CN4CCCCC4)c(O)ccc3c2=O)cc1,1.02,–
Cc1cccc(OCCSc2nc3ccccc3n2CC(=O)N2CCCCC2)c1C,-18.2,–
COc1ccc(-c2cccc(NS(=O)(=O)c3cc(C)c(OC)c(C)c3C)c2)nn1,-2.08,–
COc1ccc(CCNC(=O)Cn2c(=O)n(-c3ccccc3)c(=O)c3c(C)c(C)sc32)cc1OC,-4.29,–
Cc1cc(C)cc(-n2ccnc2SCC(=O)Nc2nc3ccccc3s2)c1,-20.3,–
Cc1ccc(-c2cc(C(=O)Oc3ccccc3Cl)no2)cc1C,-21.5,–
Cc1ccc(S(=O)(=O)c2nc(-c3cccs3)oc2N2CCCCC2)cc1,-18.9,–
CCOC(=O)c1c(NC(=O)CSc2cn(CCNC(=O)c3cccc(C(F)(F)F)c3)c3ccccc23)sc2c1CCC2,-8.29,–
CCN(C(=O)Cn1cc(S(=O)(=O)N2CCN(c3ccccc3F)CC2)c2ccccc2c1=O)c1ccc(C)c(C)c1,-0.545,–
COc1cccc(CN2CCc3nc(SCC(=O)Nc4ccccc4)[nH]c(=O)c3C2)c1,-18.6,–
COc1cc(-c2noc(-c3ccc(N4CCCC4)c([N+](=O)[O-])c3)n2)cc(OC)c1OC,-0.0152,–
Cc1ccc(C)c(Cn2c(=O)n(CCC(=O)NCc3ccc4c(c3)OCO4)c(=O)c3sccc32)c1,-2.35,–
COc1ccc(-c2onc(C)c2C)cc1S(=O)(=O)NCc1cccs1,-11.1,–
Cc1cccc(-n2ccnc2SCC(=O)Nc2cccc3ccccc23)c1C,-14.7,–
COc1cc(OC)c(NC(=O)N2CC3CCCN3c3ccccc32)cc1Cl (stereo not given),-9.37,–
CC1=C(C(=O)OCc2ccc(C)cc2)C(c2c(Cl)cccc2Cl)CC(=O)N1 (stereo not given),0.21,–
Cc1c(-c2nc(-c3ccc4c(c3)OCO4)no2)nnn1-c1ccc(Br)cc1F,-2.02,–
O=C(CSc1oc(-c2ccccc2)nc1S(=O)(=O)c1ccc(Br)cc1)NC1CCCCC1,5.91,–

Compound,growth rescue [%],Potency
CC(C)(C)NC(=O)NC(=O)COC(=O)Cc1ccc(Cl)cc1Cl,–,11.2 µM (active)
Cc1ccc(NC(=O)c2nc(S(=O)(=O)Cc3cccc(C)c3)ncc2Cl)cc1,-33.4,–
Cc1ccc(CNS(=O)(=O)c2ccc(-c3cc(C(F)(F)F)on3)s2)cc1,-5.81,–
CCCCN(C)S(=O)(=O)c1ccc(C(=O)Nc2sc3c(c2C(N)=O)CC(C)(C)NC3(C)C)cc1,-10.9,–
CCS(=O)(=O)N1CCC(n2c(C)nc3cccnc32)CC1,-4.75,–
COc1cc(C(=O)Nc2ccc(-n3c(C)nc4ccccc4c3=O)cc2)cc(OC)c1OC,-7.82,–
CCOc1ccc(CNC(=O)C2CCN(c3nnc(-n4cccc4CNc4ccc(C)cc4)s3)CC2)cc1OC,-2.64,–
CC(C)CC(=O)N/C(N)=N/c1nc2ccccc2s1,–,11.2 µM (active)
COc1cc(OC)c(OC)cc1/C=C/c1nc2cc3ccccc3cc2c(=O)n1-c1ccc(F)c(Cl)c1,1.71,–
CCCC12CN3CC(C)(CN(C1)C3c1ccccc1Cl)C2=O (stereo not given),-3.76,–
CCCCn1c(=N)c(S(=O)(=O)c2ccccc2)cc2c(=O)n3cccc(C)c3nc21,0.43,–
Cc1ccc(CN(Cc2cccnc2)C(=S)Nc2cccc(Cl)c2C)cc1,–,11.2 µM (active)
Cc1cc(=O)c2cc(C(=O)Nc3cccc(C)c3C)ccc2[nH]1,-23.2,–
O=C(CCn1ccc2cc(S(=O)(=O)N3CCCC3)ccc21)NCc1cccc(Cl)c1,2.11,–
Cc1ccc(OCCn2c(CNc3ccccc3C)nc3ccccc32)cc1,15.5,–
CCOc1ccc(CNC(=O)c2ccc(CS(=O)c3ccccc3)o2)cc1 (stereo not given),-8.75,–
CCOc1ccccc1NC(=O)Cn1c(=O)n(Cc2ccccc2)c(=O)c2c(C)c(C(=O)N(C)C)sc21,8.18,–
COc1ccc(-c2cc(NCc3ccc(F)cc3)n3cnnc3n2)cc1,-4.36,–
Cc1ccc(N(CC(=O)NCc2ccc(Cl)cc2)S(=O)(=O)N(C)C)cc1,13,–
Cc1ccc(-n2nnnc2CNC(=O)c2ccccc2C)cc1C,-1.32,–

Compound,growth rescue [%],Potency
COCCn1c(CCC(=O)Nc2cc(C)ccc2C)nc2cccnc21,-14.8,–
CCOC(=O)c1ccccc1NC(=O)c1nn(-c2ccc(OC)c(Cl)c2)c(=O)c2c1c1ccccc1n2C,-7.24,–
O=C(/C=C/c1ccccc1)N1CCN(Cc2cc(=O)n3nc(-c4ccccc4F)sc3n2)CC1,-4.83,–
Cc1cc2nn(-c3ccc(Cl)cc3)nc2cc1NC(=O)C(C)C,-14.3,–
CCN(c1ncnc2c1cnn2-c1ccc(C)cc1)C1CCCCC1,-13.3,–
CCc1ccccc1NC(=O)N1CCN(C(=O)c2nsc3ccccc23)CC1,-5.21,–
CCC1CCCCN1C(=O)Cn1c(=O)n(CCCCCC(=O)NCc2ccccc2)c(=O)c2sccc21 (stereo not given),-5.1,–
CCOCCc1nn2c(=O)cc(COC(=O)CNC(=O)c3ccc(C(C)(C)C)cc3)nc2s1,-7.06,–
N#Cc1nc(/C=C/c2ccc(F)cc2)oc1NC1CCCCC1,-13,–
Cc1csc2nc(COC(=O)c3ccc(NC(=O)COc4ccccc4F)cc3)cc(=O)n12,-4.93,–
COc1ccccc1CNC(=O)C(Cc1ccccc1)NS(=O)(=O)c1ccc2c(c1)oc(=O)n2C (stereo not given),0.772,–
COCCNc1ncnc2c1c(-c1ccccc1)cn2-c1ccc(C)c(Cl)c1,-0.39,–
COc1ccc(OC)c(CNC(=O)Cn2nc(C)c3c(C)n(-c4ccccc4)nc3c2=O)c1,-7.97,–
CCOc1ccc(-c2cc3nc(C4CCN(C(=O)OC(C)(C)C)CC4)c(C(=O)Nc4cccc(CC)c4)cn3n2)cc1,-2.51,–
Cc1c(NC(=O)C(C)(C)C)cccc1-c1nc2ccccc2s1,-1.45,–
CCN(CCCNC(=O)c1ccc(Sc2ccc(C)cc2)c(NC(C)=O)c1)c1cccc(C)c1,-1.54,–
O=C(NC1CC(=O)N(c2ccc(Cl)cc2)C1)C1CCCC1 (stereo not given),-12.4,–
COc1ccc(CNC(=O)Cn2nnc(-c3ccccc3F)n2)cc1,6.97,–
CC(=O)N1CCCc2ccc(NS(=O)(=O)c3ccc(F)cc3F)cc21,-11.4,–
CCOc1ccc(CNCCSc2nnnn2C)cc1,-10.3,–
